Rows were chosen to be rich in hits. Some 11% of all compounds tested hit in one or more screens of this group.
CBFb-RUNX1 inh = inhibitors of human CBF-beta and RUNX1 interaction; AlphaScreen CBFb-His/RUNX1-biotin binding, biochemical; Potency, µM (top dose mostly 59.8 µM), most hits filed as inhibitors; 230,000 tested, under 10 active
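Room-temperature protein-protein interaction test with 30 nM each of His-tagged CBF-beta and biotinylated RUNX1, 15 min with compound, then 90 min with nickel plus streptavidin beads. Signal read in AlphaScreen mode.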
ALDH1A1 block = ALDH1A1 (human) enzyme inhibition | P00352 | Purified ALDH1A1, NADH fluorescence, propionaldehyde substrate | Potency, µM (doses to about 75.3 µM), usual class: inhibitors | 220,000 tested, 7.3% active; active = well fitted inhibition curve with a large enough effect, not every such curve was filed as active; inconclusive = small, poorly fitted or top-dose-only effect, or another doubt; inactive = no such curve, though single readings can be large or run the other way
PNC assembly inh = blocks assembly of the perinucleolar compartment; PC3M PTB-GFP, PNC prevalence imaging, 16 h; hits give low values; activity change (PNC), negative = inhibition, % at 10 µM; 140,000 tested, 3.1% active;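 active = readout at or below -70, meaning at least 70% loss of cells showing the perinucleolar compartment, a nuclear body marking cancer cells; inconclusive = readout between -30 and a set limit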
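PC3M cells stably expressing PTB-GFP, 750–1000 cells/well, treated 16 h at 37 °C with compound (23 nl of library stock), in duplicate. After paraformaldehyde fixation and Hoechst stain, imaged at 20x; PNC prevalence scored by image analysis.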
HTT ATP protect = protects HTT-Q103 PC12 cells, measured by ATP; Potency, µM (highest dose often 56.4 µM), usual class: activators; PC12 HTT-Q103 induced, cytoprotection, ATP luminescence, 40 h; 230,000 tested, 0.14% active; also: nearly all actives have a fitted effect of over 45% in size
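Cells were plated at 1500 per well in phenol red-free DMEM with 5% equine and 5% calf serum. Tebufenozide (100 nM final) and compounds were added, then ATPlite reagent, and luminescence was read.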
HPGD inh = blocks human HPGD enzyme activity; P15428; purified HPGD, NADH fluorescence kinetic, PGE2 substrate; 150,000 tested, 4.3% active; Potency, µM, usual class: inhibitors; AID 894; active = well fitted inhibition curve with a large enough effect, not every such curve was filed as active; inconclusive = small, poorly fitted or top-dose-only effect, or another doubt; inactive = no such curve, though single readings can be large or run the other way
Target sequence (P15428 whole entry, looked up): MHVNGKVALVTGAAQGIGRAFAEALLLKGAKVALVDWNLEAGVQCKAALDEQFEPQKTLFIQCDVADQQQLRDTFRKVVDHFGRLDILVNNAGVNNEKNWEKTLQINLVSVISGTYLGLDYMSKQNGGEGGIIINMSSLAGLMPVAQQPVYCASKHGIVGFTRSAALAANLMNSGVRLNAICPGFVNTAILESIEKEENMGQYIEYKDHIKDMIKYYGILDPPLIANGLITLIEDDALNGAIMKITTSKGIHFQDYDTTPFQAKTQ
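NADH formation kinetics: reaction with 30 uM PGE2 and 1 mM NAD+ (final), 20 nM enzyme, Tris-HCl pH 8 with Tween 20, after 15 min compound preincubation at room temperature. Fluorescence change, last versus first of five reads.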
HTT aggregate = inhibitors of mutant huntingtin aggregate formation in PC12 cells. PC12 HttQ103-GFP aggregates, Acumen cytometry, 40 h. Potency, µM (titrated, usually from 46.1 µM), hits mostly inhibitors. 220,000 tested, 1.1% active; also: nearly all actives have a fitted effect of over 60% in size
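Aggregates are detected as GFP objects 1–25 µm with signal 6 STDEV over background in lysates of induced PC12 cells. These carry Huntingtin exon 1 with 103 glutamines fused to GFP under an ecdysone promoter; compounds titrated.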
Numbers stand for hits; – = inactive; ? = inconclusive; · = no result given; [ ] = remark or other dose. Unless noted, calls follow the shape of the dose curve; as a rule, active = well fitted curve in the direction sought with a large enough effect; inconclusive = small, poorly fitted or top-dose-only effect, or another doubt; inactive = no such curve, though single readings can be large; an effect the other way counts as inactive or inconclusive.

SMILES	CBFb-RUNX1 inh	ALDH1A1 block	PNC assembly inh	HTT ATP protect	HPGD inh	HTT aggregate
COc1cc(C2c3c(oc4ccccc4c3=O)C(=O)N2Cc2ccncc2)ccc1O (configuration not stated)	–	25.1µM	–	–	–	–
O=c1c(-c2ccccc2)c1-c1ccccc1	–	·	·	11µM	·	14µM
c1ccc(CSc2ccc(-c3ccco3)nn2)cc1	–	39.8µM	–	–[10 µM]	–	–
O=C(NCc1ccccc1)C1=C[C@H](c2ccc(Br)cc2)C[C@H](OCc2ccc(CO)cc2)O1	–	?	·	–[10 µM]	·	–[9.22 µM]
O=C(CC1(O)C(=O)N(Cc2ccccc2)c2ccccc21)c1ccc2c(c1)OCO2 (configuration not stated)	–	7.08µM	–	–[10 µM]	–	–
Cc1ccc(NC(=O)c2ccc(Cl)c(N3C(=O)C=CC3=O)c2)cc1	–	3.2µM	–	–	3.5µM	?
Cc1ccccc1NC(=S)NCc1ccccc1	–	–	?	5.6µM	28µM	?
Cn1c(=O)oc2cc(S(=O)(=O)Nc3cccc(C(=O)O)c3)ccc21	–	–	–	–	–	–
CCCCCOC(=O)Nc1nc(=O)n(C2O[C@H](C)[C@@H](O)[C@@H]2O)cc1F (some centres not stated)	·	·	·	–	·	–
COc1cccc(OC)c1C(=O)Nc1cccc(-c2nc3ccccc3[nH]2)c1	–	–	·	–[10 µM]	·	–[9.22 µM]
C=CCN1c2ccccc2[C@]23C[C@@H](C(=O)OC)N(S(=O)(=O)c4ccc5c(c4)OCCN5C)C2=NC(C(=O)OC)=C(C(=O)OC)[C@H]13	–[13.1 µM]	–[13.5 µM]	·	–[10 µM]	–	·
CC(NC(=O)CC(O)(C(F)(F)F)C(F)(F)F)c1ccccc1 (configuration not stated)	–	–	-88	–	–	–
COc1cc(OC)c2c(-c3ccccc3)cc(=O)oc2c1	–	14.1µM	·	–	·	–
O=[N+]([O-])c1ccc(Sc2n[nH]c(-c3ccc(Cl)cc3Cl)n2)nc1	–	–	–	0.794µM	–	?
O=C(Cn1cnc2ccccc2c1=O)N1CCN(c2ccccc2)CC1	–	–	–	–[1.9 µM]	–	–
C/C(=N\NC(=O)c1ccccc1-n1cccc1)C1CC1	–	4µM	–	–[10 µM]	–	–
Cc1nc2n(n1)C(c1ccccc1)C1=C(CC(c3ccco3)CC1=O)N2 (configuration not stated)	–	?	–	–[10 µM]	?	–
CCCC(=O)c1ccc2c(c1)OCCO2	–	–	–	–	28µM	–
CCN=c1scc(C)n1/N=C/c1cc(Br)c(O)c(Br)c1	–	?	·	–[10 µM]	·	–
O=C(OCC#CCSc1nc2ccccc2o1)c1ccco1	–	–	-83	–	–	–
Cc1ccc(S(=O)(=O)N/N=C\c2ccc(Cl)c([N+](=O)[O-])c2)cc1	–	0.5µM	–	–[10 µM]	–	–
Brc1ccc(-c2nn3c(-c4ccco4)nnc3s2)o1	–	?	–	–	–	–
CC(NCCN(C)C)C(=O)C12CC3CC(CC(C3)C1)C2 (configuration not stated)	–	·	·	–[10 µM]	·	–[9.22 µM]
COc1ccc(OCC(=O)NC(=S)Nc2ccc3c4c(cccc24)CC3)cc1	–	16µM	–	·	?	–
O=Cc1cn(CC(=O)Nc2ccc3c(c2)OCO3)c2ccccc12	–	?	·	–	·	–
SMILES	CBFb-RUNX1 inh	ALDH1A1 block	PNC assembly inh	HTT ATP protect	HPGD inh	HTT aggregate
O=C(CSc1nccc(=O)[nH]1)NCc1ccco1	–	–	·	–[10 µM]	·	–[9.22 µM]
C/C(=N/NC(=O)Cc1cccn1C)c1ccccc1	?	18µM	–	–	–	–
CCC(=O)N(Cc1ccco1)c1nc(C(=O)Nc2ccc(Cl)cc2)c(C)s1	–	22µM	–	–[1.9 µM]	?	?
Cc1nc([N+](=O)[O-])c(NCCO)n1Cc1ccccc1	–	–	·	–	·	–
COc1ccccc1CNC(=O)CSc1ccccc1	–	–	·	–	·	–
Cc1ccc(S(=O)(=O)N[C@H]2COC(=O)[C@H](C)COC(=O)C/C=C\[C@H]2C)cc1	–[13.1 µM]	–[13.5 µM]	·	–[10 µM]	·	·
Cc1cc(Cc2c(C)c(C)c(Cc3cc(C)cc(C(C)(C)C)c3O)c(C)c2C)c(O)c(C(C)(C)C)c1	·	–[13.5 µM]	·	–[10 µM]	–	·
CSCC[C@@H]1NC(=O)C/C=C\[C@@H](C)COC(=O)[C@H](C)COC1=O	–[13.1 µM]	–[13.5 µM]	·	–[10 µM]	·	·
CC1CC=CC2C1C(=O)N(Cc1ccccc1)C2c1ccc(-c2cc3ccccc3s2)cc1F (configuration not stated)	–	·	·	·	·	·
C/C=C1\COC(C(=O)NCc2ccccn2)(C(F)(F)F)C=C1C=C(C)C (configuration not stated)	–	·	·	·	·	·
Oc1ccc(Cl)cc1N=Cc1sc2ccccc2c1Cl	–	?	·	2.24µM	·	?
COc1ccc(-c2nc3cnc(N4CCN(C)CC4)nc3n(C)c2=O)cc1	·	?	·	–	·	·
O=S(=O)(Nc1ccc(Cc2ccncc2)cc1)c1ccc(Cl)c(Cl)c1	–	–	–	–	–	11.2µM
O=C(C(=O)N1CCc2ccccc2C1)c1cn(CC(=O)N2CCCC2)c2ccccc12	–	–	–	?	–	–
CCCCN(CC)S(=O)(=O)c1ccccc1	–	–	–	–	–	–[9.22 µM]
Cc1cccc(NC(=O)c2c(-c3ccccc3)noc2C)n1	–	?	·	2.2µM	·	–
Cc1cc(C)n(-c2nc(-c3ccc(Cl)cc3)cs2)n1	–	–	–	–	–	–
CCCN(CCC)CCCNC(=O)CN1C(=O)CSc2ccc(S(=O)(=O)N3CCOCC3)cc21	–	–	·	–	·	–
O=C(Nc1cccnc1)/C(N=Nc1cccnc1)=C(\O)c1ccccc1	–	1.4µM	–	–[10 µM]	–	–
O=C(CSc1ncc(-c2ccccc2)n1C1CCCC1)N1CCc2ccccc21	–	3.55µM	–	–	–	–
CCOc1cc(NC(=S)NC)c(OCC)cc1NC(=O)c1ccc(OC)cc1	–	–	·	–[10 µM]	·	–[9.22 µM]
c1ccc2c(-n3ccnc3)nc(-c3ccoc3)nc2c1	·	–	·	?	–	·
CCCCNS(=O)(=O)c1ccc2nc(SCC(=O)N3CC(C)OC(C)C3)[nH]c2c1 (configuration not stated)	–	?	–	–	15.8µM	?
O=C(CN1C(=O)NC(c2ccccc2)(c2ccccc2)C1=O)Nc1cccnc1Cl	–	–	·	–[10 µM]	·	–
CC(=O)c1sc(N2C(=O)c3oc4ccccc4c(=O)c3C2c2ccc(C)o2)nc1C (configuration not stated)	·	·	·	–	·	·
Cn1ccnc1SCC(=O)c1ccc(Cl)cc1	–	14.1µM	·	–	·	–
CC1CCCN(C(=O)CSc2nc3ccccc3o2)C1 (configuration not stated)	–	–	–	–	13µM	–
CCc1nnc(NC(=O)c2ccc(OC)cc2OC)s1	–	7.9µM	?	–	–	–
[N-]=[N+]=Nc1nc2c(N)ncnc2n1C1OC(CO)C(O)C1O (configuration not stated)	·	–	·	·	–	·
c1ccc(CNc2nnnn2-c2ccccc2)cc1	–	39.8µM	–	–[1.9 µM]	–	?
